Data on seven compounds can be found in PubChem BioAssay (Tox21).

A short description of test [1]: A CellTox Green Cytotoxicity Assay to monitor cytotoxicity in HepG2 cells - 0 hour (AID 1224882). Note: nearly all actives have a fitted effect of over 35% in size. The method, boiled down: (§1)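 Real-time, homogeneous cytotoxicity readout: dead-cell DNA staining by CellTox Green in HepG2 monolayers, fluorescence measured at timed intervals up to 40 h of continuous compound exposure.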
A short description of test [2]: A CellTox Green Cytotoxicity Assay to monitor cytotoxicity in HepG2 cells - 32 hour (AID 1224883). Note: nearly all actives have a fitted effect of over 50% in size. Note: potency is the fitted concentration of half-maximal effect. An outline of the steps:
as §1

Test [3] can be described thus: A CellTox Green Cytotoxicity Assay to monitor cytotoxicity in HEK293 cells - 8 hour (AID 1224884). Note: nearly all actives have a fitted effect of over 35% in size. Note: potency is the fitted concentration of half-maximal effect. An outline of the steps:
(§2)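 Cytotoxicity was tracked continuously in HEK293 cells by a DNA-binding dye excluded from viable cells. Compounds were transferred in DMSO 5 h after seeding; fluorescence was recorded at intervals up to 40 h.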

Test [4] in a line: qHTS RealTime-Glo MT Cell Viability Assay in HepG2 cells - 16 hour (AID 1224885). Note: nearly all actives have a fitted effect of over 50% in size. Note: potency is the fitted concentration of half-maximal effect. The method, boiled down: (§3)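 Cells + NanoLuc/prosubstrate dispensed (600 cells/well) → 5 h at 37 C/5% CO2 → compounds in DMSO transferred → 40 h incubation at 37 C, luminescence read at 0, 8, 16, 24, 32, 40 h.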
In general terms: In qHTS, concentration-response curves come from the screen itself.

Test [5] is described as follows: qHTS RealTime-Glo MT Cell Viability Assay in HEK293 cells - 24 hour (AID 1224886). For activity change, negative = cytotoxicity: top concentration of the series differs between compounds. Note: nearly all actives have a fitted effect of over 50% in size. Note: potency is the fitted concentration of half-maximal effect. An outline of the steps:
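Tox21 10K qHTS, HEK293, 600 cells/well, RealTime-Glo reagent co-dispensed with cells; 5 h preincubation, compound by pintool, 37 C, luminescence at 0–40 h.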

A short description of test [6]: qHTS RealTime-Glo MT Cell Viability Assay in HEK293 cells - 8 hour (AID 1224887). For activity change, negative = cytotoxicity: top concentration of the series differs between compounds. Note: nearly all actives have a fitted effect of over 50% in size. Note: potency is the fitted concentration of half-maximal effect. The method, boiled down: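 Nonlytic bioluminescent viability monitoring. HEK293 at 600 cells/well with reagent; 5 h settle; compound transfer by pintool; plates held at 37 C and read at set time points.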
Test [7] can be described thus: A CellTox Green Cytotoxicity Assay to monitor cytotoxicity in HEK293 cells - 16 hour (AID 1224888). Note: nearly all actives have a fitted effect of over 35% in size. Note: potency is the fitted concentration of half-maximal effect. An outline of the steps: as §2
Test [8] can be described thus: qHTS RealTime-Glo MT Cell Viability Assay in HepG2 cells - 0 hour (AID 1224889). Note: nearly all actives have a fitted effect of over 50% in size. An outline of the steps: as §3
Test [9] in a line: A CellTox Green Cytotoxicity Assay to monitor cytotoxicity in HepG2 cells - 8 hour (AID 1224890). Note: nearly all actives have a fitted effect of over 45% in size. An outline of the steps:
as §1

Test [10] is described as follows: qHTS assay to identify small molecule antagonists of the estrogen receptor alpha (ER-alpha) signaling pathway using the BG1 cell line in the presence of 0.1 nM 17-beta-estradiol - cell viability counter screen (AID 1259241). Note: nearly all actives have a fitted effect of over 40% in size. An outline of the steps: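 In this screen, hormone-deprived VM7Luc4E2 cells were seeded at 4,000 per well, dosed with compound and 0.1 nM estradiol final, and incubated 22 hr at 37C and 5% CO2; fluorogenic live-cell protease signal reported viability.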

Test [11] can be described thus: qHTS assay to identify small molecule antagonists of the androgen receptor (AR) signaling pathway using the MDA cell line in the presence of 0.5 nM R1881 - cell viability counter screen (AID 1259242). Note: nearly all actives have a fitted effect of over 45% in size. Note: potency is the fitted concentration of half-maximal effect. An outline of the steps:
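Cytotoxicity toward MDA-kb2 cells is measured by CellTiter-Fluor live-cell protease fluorescence after 16 hr compound exposure at 37C in the presence of 0.5 nM R1881 stimulator.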

Test [12] in a line: qHTS assay to identify small molecule HDAC inhibitors (AID 1259364). Note: top concentration of the series differs between compounds; nearly all actives have a fitted effect of over 45% in size. The method, boiled down: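 Homogeneous cell-based luminescent assay of endogenous class I/II HDAC activity; HCT-116 cells, 2 h compound exposure, 30 min HDAC-Glo development at RT.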
Test [13] in a line: qHTS assay to identify small molecule HDAC inhibitors - cell viability counter screen (AID 1259365). The method, boiled down:
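Measured quantity is CellTiter-Glo luminescence from wild-type HCT-116 cells after compound incubation of 2hr at 37C, 5% CO2; reagent developed 30min at room temperature.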

Test [14] is described as follows: qHTS assay to identify small molecule antagonists of the sonic hedgehog signaling (Shh) pathway - cell viability counter screen (AID 1259367). Note: nearly all actives have a fitted effect of over 55% in size. Note: potency is the fitted concentration of half-maximal effect. An outline of the steps:
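After a 4 hr settling period, 3T3 Gli1-Luc cells were treated with DMSO-dissolved chemicals and conditioned medium, kept 24 hr at 37C in 5% CO2, and assayed for viability by CellTiter-Fluor fluorescence following 1 hr reagent incubation.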

Test [15] concerns the target Estrogen receptor (Homo sapiens) (UniProt P03372). Nature of the test: qHTS assay to identify small molecule antagonists of the estrogen receptor alpha (ER-alpha) signaling pathway using the BG1 cell line in the presence of 0.1 nM 17-beta-estradiol (AID 1259244). Note: nearly all actives have a fitted effect of over 50% in size. Note: potency is the fitted concentration of half-maximal effect. The method, boiled down: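 After 5 days in hormone-depleted medium (charcoal-stripped serum, no phenol red), VM7Luc4E2 cells were seeded, incubated 24 h, then co-treated with compound and 0.1 nM (final) estradiol for 22 h before luminescence detection.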

Test [16] can be described thus: qHTS assay to identify small molecule agonists of the sonic hedgehog signaling (Shh) pathway - cell viability counter screen (AID 1259366). Note: nearly all actives have a fitted effect of over 50% in size. Note: potency is the fitted concentration of half-maximal effect. An outline of the steps:
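In quantitative high-throughput format, 3T3 Gli1-Luc cells were exposed to compounds for 24hr and multiplexed for viability using CellTiter-Fluor, incubated 1hr at 37C before the fluorescence read.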

The nature of test [17]: qHTS assay to identify small molecule agonists of the sonic hedgehog signaling (Shh) pathway (AID 1259368; calls by dose curve;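 note: NIH/3T3-derived 3T3Gli1-Luc cells carrying a stable Gli1-driven firefly luciferase reporter; series mostly up to about 92 µM; nearly all actives have a fitted effect of over 15% in size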). An outline of the steps: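 Steps: seed 3T3 Gli1-Luc cells, incubate 4 hr at 37 C, pin-transfer compounds in DMSO alongside a positive control, incubate 24 hr, add luciferase detection reagent, wait 30 min at room temperature, read luminescence.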
Test [18] in a line: qHTS assay to identify small molecule antagonists of the sonic hedgehog signaling (Shh) pathway (AID 1259369; calls by dose curve; note: nearly all actives have a fitted effect of over 45% in size; note: potency is the fitted concentration of half-maximal effect). The method, boiled down: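 Inhibition of Shh signalling is measured as reduced Gli1-response-element firefly luciferase output in an NIH/3T3-derived stable reporter clone stimulated with conditioned medium for 24hr.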
Test [19] has as its target Androgen receptor (Homo sapiens) (UniProt P10275). Nature of the test: qHTS assay to identify small molecule antagonists of the androgen receptor (AR) signaling pathway using the MDA cell line in the presence of 0.5 nM R1881 (AID 1259243). Note: nearly all actives have a fitted effect of over 50% in size. The method, boiled down: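 Steps: seed MDA-kb2 cells, incubate 5 hr at 37C; pin-transfer compounds in DMSO; add R1881 to 0.5 nM final; incubate 16 hr; add ONE-Glo, wait 30 min at room temperature; read luminescence.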

Values without a mark were called inactive. Results filed as inconclusive are left out. The source made the active and inactive calls. Unless noted, calls come from the whole dose curve; as a rule, active = well fitted curve in the direction sought with a large enough effect in the repeat runs; inconclusive = weak or mixed curves; inactive = no such curve, though single readings can be large; an effect the other way counts as inactive or inconclusive.
% is set by controls: 0 for no effect and ±100 for the full control effect.

Estrogen receptor (Homo sapiens), sequence (P03372 whole entry, looked up): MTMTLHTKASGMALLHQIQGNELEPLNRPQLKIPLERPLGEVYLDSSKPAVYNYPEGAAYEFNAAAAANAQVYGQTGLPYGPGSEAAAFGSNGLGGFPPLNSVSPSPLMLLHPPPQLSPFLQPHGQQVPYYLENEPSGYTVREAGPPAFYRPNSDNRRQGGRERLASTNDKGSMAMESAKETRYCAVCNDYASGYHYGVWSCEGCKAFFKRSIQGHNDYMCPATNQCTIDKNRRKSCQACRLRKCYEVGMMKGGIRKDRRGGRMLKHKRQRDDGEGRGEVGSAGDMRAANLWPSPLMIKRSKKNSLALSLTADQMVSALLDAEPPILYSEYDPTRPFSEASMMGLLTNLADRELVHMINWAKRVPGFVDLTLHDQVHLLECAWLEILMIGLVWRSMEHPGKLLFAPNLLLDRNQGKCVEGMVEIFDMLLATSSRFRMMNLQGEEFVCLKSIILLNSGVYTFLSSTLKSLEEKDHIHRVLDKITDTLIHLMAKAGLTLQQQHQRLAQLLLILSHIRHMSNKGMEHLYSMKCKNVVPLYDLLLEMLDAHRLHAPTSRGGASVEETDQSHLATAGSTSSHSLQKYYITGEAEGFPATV
Androgen receptor (Homo sapiens), sequence (P10275 whole entry, looked up): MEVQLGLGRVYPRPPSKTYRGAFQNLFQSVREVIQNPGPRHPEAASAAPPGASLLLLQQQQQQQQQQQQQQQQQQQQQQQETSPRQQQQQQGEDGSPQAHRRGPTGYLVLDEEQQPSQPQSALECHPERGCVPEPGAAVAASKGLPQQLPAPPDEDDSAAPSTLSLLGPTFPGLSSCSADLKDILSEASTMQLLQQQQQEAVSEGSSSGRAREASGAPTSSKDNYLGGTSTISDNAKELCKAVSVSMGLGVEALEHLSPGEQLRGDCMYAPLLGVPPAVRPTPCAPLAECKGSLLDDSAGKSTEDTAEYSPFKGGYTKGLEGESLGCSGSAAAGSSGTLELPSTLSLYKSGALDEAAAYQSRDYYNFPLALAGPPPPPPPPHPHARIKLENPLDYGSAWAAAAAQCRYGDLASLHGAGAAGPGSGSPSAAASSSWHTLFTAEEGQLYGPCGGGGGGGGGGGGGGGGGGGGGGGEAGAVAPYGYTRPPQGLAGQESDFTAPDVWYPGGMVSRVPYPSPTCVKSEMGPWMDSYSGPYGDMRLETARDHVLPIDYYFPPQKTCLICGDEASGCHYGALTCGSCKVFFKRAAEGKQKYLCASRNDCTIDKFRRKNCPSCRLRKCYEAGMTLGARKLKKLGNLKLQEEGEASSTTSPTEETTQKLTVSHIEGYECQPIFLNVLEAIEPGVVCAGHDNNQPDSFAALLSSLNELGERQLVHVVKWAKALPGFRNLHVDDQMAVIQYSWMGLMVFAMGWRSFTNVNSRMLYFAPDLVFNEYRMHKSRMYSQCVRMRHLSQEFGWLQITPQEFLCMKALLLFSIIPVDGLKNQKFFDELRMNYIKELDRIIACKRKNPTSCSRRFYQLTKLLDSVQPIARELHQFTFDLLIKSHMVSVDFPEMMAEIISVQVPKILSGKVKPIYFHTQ

`CN1[C@@H]2CC[C@@H]1CC(OC(=O)C(CO)c1ccccc1)C2` (stereo not given in full): the Potency result in test [1], in test [2], in test [3], in [4], in test [5] and in test [6] was “inactive” in each case. For the same compound, the Potency result in test [7], in test [8], in [9], in [10], in [11] and in test [12] was “inactive” in each case. Further, the Potency result in [13] and in [14] was “inactive” in each case.
`O=C1OC(=O)c2ccc3c4c(ccc1c24)C(=O)OC3=O`: the Potency entry in test [1], in [2], in test [3], in test [4], in test [5] and in test [6] was “inactive” each time. In addition, the Potency entry in [7], in [8], in [9], in [10], in [11] and in test [15] was “inactive” throughout. Further, the Potency entry in [12], in test [13], in [16], in test [14], in [17] and in test [18] was “inactive” throughout.
As for `CCOC(=O)COc1ccc(C)cc1`, the Potency result in test [1], in test [2], in test [3], in [4], in test [5] and in [6] was “inactive” in each case. The Potency result in test [7], in test [8], in test [9], in [10], in test [11] and in test [15] was “inactive” each time. In addition, the Potency entry in [12], in test [13], in [16], in test [14], in test [17] and in [18] was “inactive” each time.
Consider `Oc1c(Br)cc(Br)c2cccnc12`, for which the Potency entry in test [1], in test [2], in test [3], in [4], in test [5] and in test [6] was “inactive” throughout. Besides, the Potency result in [7], in [8], in test [9], in test [10], in [11] and in test [12] was “inactive” each time. In addition, the Potency result in test [13] and in [17] was “inactive” throughout. Besides, the Potency was 7.5 µM (active) in test [16] and 2.37 µM (active) in test [18].
As for `CC(C)=CCCC(C)CCOC(=O)C(C)C` (stereo not given), the Potency entry in test [1], in test [2], in test [3], in [4], in test [5] and in test [6] was “inactive” in each case. Moreover, the Potency result in [7], in test [8], in test [9], in test [10], in [11] and in test [15] was “inactive” each time. Also, the Potency entry in test [12], in [13], in test [16], in test [14], in test [17] and in [18] was “inactive” in each case.
For the compound `CCCCCCCCCCCCCC[n+]1ccccc1`, the Potency result in test [1], in test [8] and in test [17] was “inactive” each time. Also, the Potency in [2] was 11 µM (active); in test [3] it was 54.9 µM (active); in [4], 21.9 µM (active); in [5], 6.16 µM (active); in test [6], 54.9 µM (active); in [7], 54.9 µM (active). For the same compound, the Potency was 24.3 µM (active) in test [11]; 2.17 µM (active) in test [15]; 61.1 µM (active) in test [16]; 61.1 µM (active) in test [14]; 0.0049 µM (active) in test [18].
Regarding `CCCCCCCCCCCCCCCCCO`, the cytotoxicity in test [1] is -1.06% [at 15.8 µM]. The cytotoxicity increase is 6.48% [at 15.8 µM] in test [2] and -22.7% [at 15.8 µM] in test [3]. For the same compound, the activity change, negative = cytotoxic in [4] is 1.76% [at 15.8 µM]. Further, the activity change, negative = cytotoxicity in test [5] was 0.271% [at 15.8 µM]; in test [6], 2.17% [at 15.8 µM]; in test [8], -0.0873% [at 15.8 µM]; in [10], -2.67% [at 19 µM]; in test [13] it was 1.77% [at 19 µM]. For the same compound, the activity change was -22.1% [at 15.8 µM, hits give high values] in test [7] and -2.43% [at 18.9 µM, hits give high values] in test [17]. In addition, in test [19], the activity, negative = inhibition was -1.74% [at 19 µM]. The activity change, negative = inhibition was 0.173% [at 19 µM] in [15], -0.454% [at 19 µM] in [12] and -1.47% [at 19 µM] in test [18]. In addition, the figures for the viability change, negative = cytotoxic in [16] and in [14] were -3.91% [at 19 µM] and 5.3% [at 19 µM], respectively.
